Laboratory results taken from PubChem BioAssay (NCI).
“And” between values parts separate entries of the source, which are not always exact repeats. Identical values can stand only once. Compounds without any hit were thinned out: in the full panel of roughly 83,000, 20% have a hit.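 Step 1: grow cells in 96-well plates. Step 2: add test compound at a single concentration. Step 3: incubate 48 h. Step 4: record percent growth.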 Unmarked numbers belong to inactive results. The source made the active and inactive calls. Rule for the calls: active = growth percent below 10; inactive = the rest.

system: EKVX NSCLC; assay: NCI-60 one-dose screen, 48 h (100 = growth as untreated, 0 = no growth, -100 = all killed); conditions: 10 µM unless noted

| Structure (SMILES) | growth |
| --- | --- |
| CC[C@@]1(O)C[C@H](OC2CC(N(C)C)C(O)C(C)O2)c2c(O)c3c(c(O)c2[C@H]1OC1CC(N(C)C)C(O)C(C)O1)C(=O)c1cccc(O)c1C3=O (stereo partly specified) | 4.27% (active) |
| COC1CC(CC2CCC(C)C(C(C)C(=O)O)O2)OC2(OC(C)(C3CCC(C)(C4OC(C5OC(O)(CO)C(C)CC5C)CC4C)O3)CC2C)C1C (stereo unspecified) | 19.1% |
| CCC(=O)OC1CCn2c1nc1c2C(=O)C(C)=C(N2CC2)C1=O (stereo unspecified) | 8.46% (active) |
| CO[C@H](/C(C)=C/C=C/C(C)=C/c1coc(C)n1)[C@H](C)[C@H]1C[C@@H](O)[C@@]2(C)O[C@H]2/C=C/[C@@H](C)[C@@H]2C[C@@H](CC(=O)O2)C[C@H]2O[C@@H]2C(=O)O1 | 39.6% |
| CC1=C(CO)C2=C(C)C3(CC3)[C@@](C)(O)C(=O)C2=C1 | 0.643% (active) |
| COC1=C(C)C(=O)C2=C(C1=O)C(CO)N1C(C#N)C3CC4C(C1C2N1CCOC41)N3C (stereo unspecified) | 0.181% (active) |
| CC[n+]1c(-c2ccccc2)c2cc(N)ccc2c2ccc(N)cc21 | 1.88% (active) |
| CN1CCN(c2ccc([N+](=O)[O-])c3no[n+]([O-])c23)CC1 | -34.4% (active) |
| COc1cccc2c1cc([N+](=O)[O-])c1c(C(=O)O)cc3c(c12)OCO3 | 84.3% and 111% |
| CCOC(=O)C(NC(=O)C(Cc1ccc(N(CCCl)CCCl)cc1)NC(C)=O)C(C)C (stereo unspecified) | 97.6% |
| C[C@]12CC[C@H](O)CC1=CC[C@@H]1[C@@H]2CC[C@]2(C)C(=O)CC[C@@H]12 | 85.7% |
| Oc1cccc2cccnc12 | 93% and 110% and 103% |
| COc1ccccc1/C=C(/C)[N+](=O)[O-] | 90.8% and 98.4% |
| CC1=C2C(=O)[C@H]3[C@@H](CC=C4C[C@@H](O)CC[C@@]43C)[C@@H]2CC[C@]12O[C@@H]1C[C@H](C)CN[C@H]1[C@H]2C | 94.3% |
| Cc1cc(N=Nc2ccccc2C)ccc1N | 71.9% |
| COc1ccc(OC)c(/C=C/[N+](=O)[O-])c1 | 67.7% |
| CC[C@](O)(C(=O)O)c1cc2n(c(=O)c1CO)Cc1cc3ccccc3nc1-2 | 10.2% |
| Cc1c(N)nc([C@H](CC(N)=O)NC[C@H](N)C(N)=O)nc1C(=O)N[C@H](C(=O)N[C@H](C)[C@@H](O)[C@H](C)C(=O)N[C@H](C(=O)NCCc1nc(-c2nc(C(=O)NCCC[S+](C)C)cs2)cs1)[C@@H](C)O)C(OC1OC(CO)C(O)C(O)C1OC1OC(CO)C(O)C(OC(N)=O)C1O)c1cnc[nH]1 (stereo partly specified) | 103% [2.5 µM] |
| CC[C@@]1(O)C(=O)OCc2c1cc1n(c2=O)Cc2cc3ccccc3nc2-1 | 13.5% |
| CCC1(O)CC(OC2CC(N(C)C)C(OC3CC4OC5CC(=O)C(C)OC5OC4C(C)O3)C(C)O2)c2c(cc3c(c2O)C(=O)c2c(O)ccc(O)c2C3=O)C1C(=O)OC (stereo unspecified) | 1.67% (active) |
| O=C1c2ccccc2C(=O)C(Cl)C1Cl (stereo unspecified) | -79.6% (active) |
| Cc1ccc(C(=O)OC(C(=O)O)C(OC(=O)c2ccc(C)cc2)C(=O)O)cc1 (stereo unspecified) (tested in a mixture with another compound) | 32.7% |
| CCCCCCCCCCCC1CCCC(C)N1 (stereo unspecified) | 91.2% |
| CC(=O)O[C@H]1C[C@@H]2OC3C=C(C)CCC3(C)[C@@]1(C)[C@@]21CO1 (stereo partly specified) | -13.7% (active) and -15.6% (active) |
| CC[C@@]1(O)C[C@H](OC2CC(N(C)C)C(OC3CC(O)C(OC4CCC(=O)C(C)O4)C(C)O3)C(C)O2)c2c(cc3c(c2O)C(=O)c2c(O)ccc(O)c2C3=O)[C@H]1C(=O)OC (stereo partly specified) | 17.6% |
| C[C@H]1CCC/C=C/[C@@H]2C[C@H](O)C[C@H]2[C@H](O)/C=C/C(=O)O1 | 11.1% |
